Test results: PubChem BioAssay (NCATS)
Records with an inconclusive call do not appear. A call without a number means that no potency is given here. Activity calls are given as the source filed them. Calls follow the shape of the dose curve; as a rule, active = well fitted inhibition curve with a large enough effect; inconclusive = small, poorly fitted or top-dose-only effect; inactive = flat fitted curve, though single readings scatter.

Columns and labels:
Assay in all cases: qHTS profiling for inhibitors of Plasmodium falciparum proliferation (AID 504749); also: nearly all actives have a fitted effect of over 60% in size
Conditions in all cases: P. falciparum in erythrocytes, SYBR Green DNA, 72 h; series mostly up to 28.7 µM
3D7 = tested on: 3D7
How it was run: (§1)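 Each compound contacts P. falciparum-infected red blood cells for 72 h at 37 C; lysis buffer (Tris, EDTA, saponin, Triton X, SYBR Green I) is added and fluorescence measured next morning; values normalized to controls.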

7G8 = tested on: 7G8
How it was run: as §1

ATS95 = tested on: ATS95
How it was run: as §1

C2A = tested on: C2A
How it was run: as §1

CP191 = tested on: CP191
How it was run: as §1

CP247 = tested on: CP247
How it was run: as §1

CP250 = tested on: CP250
How it was run: as §1

CP256 = tested on: CP256
How it was run: as §1

CP260 = tested on: CP260
How it was run: as §1

CP297 = tested on: CP297
How it was run: as §1

CP335 = tested on: CP335
How it was run: as §1

GB4 = tested on: GB4
How it was run: as §1

P93_24 = tested on: P93_24
How it was run: as §1

P94_40 = tested on: P94_40
How it was run: as §1

PAD = tested on: PAD
How it was run: as §1

PC26 = tested on: PC26
How it was run: as §1

TAB113 = tested on: TAB113
How it was run: as §1

TAB165 = tested on: TAB165
How it was run: as §1

CP266 = tested on: CP266
How it was run: as §1

DIV17 = tested on: DIV17
How it was run: as §1
Potency is read from the fitted curve at half-maximal effect.

Structure (SMILES) | Potency (3D7) | Potency (7G8) | Potency (ATS95) | Potency (C2A) | Potency (CP191) | Potency (CP247) | Potency (CP250) | Potency (CP256) | Potency (CP260) | Potency (CP297) | Potency (CP335) | Potency (GB4) | Potency (P93_24) | Potency (P94_40) | Potency (PAD) | Potency (PC26) | Potency (TAB113) | Potency (TAB165) | Potency (CP266) | Potency (DIV17)
CC1(C(=O)O)CCC2(C)CCC3(C)C(=CC(=O)C4C5(C)CCC(O)C(C)(C)C5CCC43C)C2C1 (centres undefined) | inactive | inactive | inactive | inactive | inactive | inactive | inactive | inactive | inactive | inactive | inactive | inactive | inactive | inactive | inactive | inactive | inactive | inactive | – | –
CCN(CC)CC(=O)Nc1c(C)cc(C)cc1C | inactive | inactive | inactive | inactive | inactive | inactive | inactive | inactive | inactive | inactive | – | inactive | inactive | inactive | inactive | inactive | inactive | inactive | inactive | inactive
Cc1ccc(/C=C2/C(=O)C3(C)CCC2C3(C)C)cc1 (centres undefined) | inactive | inactive | inactive | inactive | inactive | inactive | inactive | inactive | inactive | – | – | inactive | inactive | inactive | inactive | inactive | inactive | inactive | inactive | inactive
CCCCC(=O)OCC(=O)[C@]1(O)Cc2c(O)c3c(c(O)c2[C@H](OC2CC(NC(=O)C(F)(F)F)C(O)C(C)O2)C1)C(=O)c1c(OC)cccc1C3=O (some centres undefined) | 1580 nM (active) | 1260 nM (active) | 2000 nM (active) | 2000 nM (active) | 2510 nM (active) | 3160 nM (active) | 2510 nM (active) | 2000 nM (active) | 2000 nM (active) | 1510 nM (active) | 1510 nM (active) | 3790 nM (active) | 2000 nM (active) | 2000 nM (active) | 2240 nM (active) | 1510 nM (active) | 2510 nM (active) | 2240 nM (active) | 1690 nM (active) | 1510 nM (active)
Cc1ccccc1N1C(=O)c2cc(N)ccc2N/C1=C\F | inactive | inactive | inactive | inactive | inactive | inactive | inactive | inactive | inactive | inactive | inactive | inactive | inactive | inactive | inactive | inactive | inactive | inactive | inactive | –
Cc1ccc(Nc2ncccc2C(=O)O)cc1C | inactive | inactive | inactive | inactive | inactive | inactive | inactive | inactive | inactive | inactive | inactive | inactive | inactive | inactive | inactive | inactive | inactive | inactive | inactive | inactive
NC(=O)OC[C@@H]1[C@H](NC(=O)/C(=N/OCC(=O)O)c2csc(N)n2)C(=O)N1S(=O)(=O)O | inactive | inactive | inactive | inactive | inactive | inactive | inactive | inactive | inactive | inactive | inactive | inactive | inactive | inactive | inactive | inactive | inactive | inactive | inactive | –
CCCC(=O)O[C@]1(C(=O)COC(C)=O)CC[C@H]2C3C[C@H](F)C4=CC(=O)C=CC4(C)[C@@]3(F)[C@@H](O)CC21C (some centres undefined) | inactive | 11200 nM (active) | inactive | inactive | inactive | inactive | inactive | inactive | inactive | inactive | inactive | – | – | inactive | – | – | inactive | – | inactive | –
CC1C(=O)C(=O)C=CN1C (centres undefined) | inactive | inactive | inactive | inactive | inactive | inactive | inactive | inactive | – | inactive | inactive | inactive | inactive | inactive | inactive | inactive | inactive | inactive | inactive | inactive
CN(C)CC/C=C1\c2ccccc2COc2ccc(CC(=O)O)cc21 | inactive | inactive | inactive | inactive | inactive | inactive | inactive | inactive | inactive | inactive | – | inactive | inactive | inactive | inactive | – | inactive | inactive | inactive | inactive
OCC1OC(O)C(O)C(O)C1O (centres undefined) | inactive | inactive | inactive | inactive | inactive | inactive | inactive | inactive | inactive | – | inactive | – | inactive | inactive | inactive | – | inactive | inactive | inactive | –
OCC(CO)NC1C[C@](O)(CO)[C@@H](O)[C@H](O)[C@H]1O (some centres undefined) | inactive | inactive | inactive | inactive | inactive | inactive | inactive | inactive | inactive | inactive | inactive | inactive | inactive | inactive | inactive | inactive | inactive | inactive | – | inactive
